This note sets out measurements from PubChem BioAssay.

The nature of assay [1]: inhibitors of TNFa-induced NFkB p65 translocation, primary screen, imaging, HUVEC, MLSMR starter and 10KST1 sets (AID 438;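 active means inhibition above 20% together with a positive visual image hit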;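 further: compound added about 3h40 before a 20 min TNFalpha stimulation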;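 on inhibition: signal is the nuclear over cytoplasmic p65 intensity ratio per well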). To be noted: HUVEC TNFa-induced p65 nuclear translocation; cell count: measured here: nuclei count (cytotoxicity indicator), at 2.08 µM unless noted; inhibition: at 2 µM, stronger effect = higher value unless noted.
Assay [2] in a line: inhibitors of mutant huntingtin aggregation, primary screen, imaging, exon1htt(103Q)mCFP cells, high-content imaging (AID 483;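 active means visual image review flags a hit and inhibition of aggregation exceeds 20%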;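 further: compound exposure lasted 3 days before fixation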;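 on nuclei count: percent of the per-plate median nuclei count of sample wells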). To be noted: exon1htt(103Q)mCFP cell line, aggregate imaging, at 2 µM; inhibition of aggregation: stronger effect = higher value; nuclei count: measured here: cell count, toxicity.
Assay [3] can be described thus: inhibitors of E-selectin induction by TNFa, primary screen, imaging, HUVEC, immunofluorescence, MLSMR starter and 10KST1 sets (AID 487;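 active means visually confirmed hit in the image check and inhibition above 20%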;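 on inhibition: signal is fraction of cell area covered by stained E-selectin grains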;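 on nuclei count: 100% = median nuclei count of all wells on the same plate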). The settings on record: HUVEC TNFalpha-induced E-selectin immunofluorescence imaging, at 2 µM; inhibition: stronger effect = higher value; nuclei count: measured here: cell number, toxicity.
A short description of assay [4]: DUSP6 inhibitors restoring Erk phosphorylation by chemical complementation, primary imaging in DUSP6-transfected HeLa (AID 609).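 On inhibition: phospho-Erk level distribution per well compared with pooled transfected vehicle control wells.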 The settings on record: HeLa MKP-3 transfected, phospho-Erk imaging KS statistic, at 10 µM.
The target of assay [5] is Dual specificity protein phosphatase 6 (Homo sapiens) (UniProt Q16828). The description is as above. To be noted: HeLa MKP-3 transfected, phospho-Erk imaging KS statistic, at 10 µM, stronger effect = higher value.
Dual specificity protein phosphatase 6 (Homo sapiens), sequence (Q16828 whole entry, looked up): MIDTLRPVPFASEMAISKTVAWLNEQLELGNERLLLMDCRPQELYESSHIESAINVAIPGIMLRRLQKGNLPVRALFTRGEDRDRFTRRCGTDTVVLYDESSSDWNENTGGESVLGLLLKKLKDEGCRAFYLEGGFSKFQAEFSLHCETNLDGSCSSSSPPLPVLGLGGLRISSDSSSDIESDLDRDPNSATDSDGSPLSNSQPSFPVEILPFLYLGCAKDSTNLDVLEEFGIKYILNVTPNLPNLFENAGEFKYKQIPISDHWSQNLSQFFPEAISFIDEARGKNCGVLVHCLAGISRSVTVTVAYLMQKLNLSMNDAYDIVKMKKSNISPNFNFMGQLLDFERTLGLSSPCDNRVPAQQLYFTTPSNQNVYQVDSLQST
Assay [6] addresses Voltage-gated potassium channel subunit beta-2 (Rattus norvegicus) (UniProt P62483). As to the kind of experiment: KvBeta enzyme negative modulators, primary screen, biochemical, NADPH fluorescence (AID 622;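 active means fluorescence slope higher than the sample average by over 3 SD, cut at about -0.22 in these data, passing the limit was not always enough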;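 further: slope of raw intensity against log time taken from 70 to 1610 s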). To be noted: recombinant KvBeta, 4-cyanobenzaldehyde reduction, at 10 µM, stronger effect = higher value.
Assay [7] shares this target. As to the kind of experiment: KvBeta positive modulators, primary screen, biochemical, NADPH fluorescence (AID 623;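 active means NADPH fluorescence slope more negative than the mean of all samples by about 3 SD, 99.7% confidence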;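 further: fluorescence intensity change per second fitted from 20 to 320 s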). To be noted: Recombinant KvBeta, NADPH fluorescence decrease slope, 10 min; at 10 µM; stronger effect = lower value.
Assay [8] has as its target Alpha-2C adrenergic receptor (Homo sapiens) (UniProt P18825). As to the kind of experiment: modulators of alpha2C/GIRK thallium flux, primary screen, cell-based, HEK293 alpha2C/GIRK1/2 (AID 624;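 active means fluorescence slope after compound addition differing from the mean of all screened samples at 99.7% confidence, in either direction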;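 further: slope of fluorescence ratio to pre-addition baseline per second over 15 to 24 s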). The settings on record: thallium flux BTC fluorescence, at 10 µM, actives lie on both sides.
Assay [9] can be described thus: inhibitors of larval lipid processing in zebrafish, primary screen, whole organism, PED6 fluorescence, gall bladder and intestine (AID 686;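 active means a full or partial loss of lipid-probe fluorescence in the fish gall bladder, intestine or both, judged by eye; inactive means no fluorescence loss, or compound toxic to the fish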;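 further: larvae 5 to 7 days old with five fish per well; signal comes from phospholipase A2 cleavage of quenched PED6 carried via bile; overnight exposure to compound and PED6 before scoring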). To be noted: Zebrafish larvae PED6 lipid processing, fluorescence scoring.
Assay [10] can be described thus: inhibitors of Chlamydomonas gravitaxis, primary screen, whole organism, Chlamydomonas reinhardtii, WT vs cilia-less mutant, absorbance, 96-well (AID 463189;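 active means inhibition at or above 50% relative to wild type and mutant plate controls; inactive means inhibition below 50%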;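 further: 0% = wild type cc124 cells in DMSO and 100% = ciliumless bld1 mutant cells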). The settings on record: OD600 absorbance, 2 days, at 10 µM, stronger effect = higher value.
The nature of assay [11]: inhibitors of Sendai virus-induced IRF3 signaling, primary screen, TLR/RLR signaling modifier project, cell-based, Sendai virus stimulus, luciferase, 10K MLSCN set (AID 602276;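 active means inhibition at or above 50% at 10 µM; inactive means inhibition below 50%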;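 further: firefly luciferase from ISG56 promoter only with Renilla not read in this screen; 0% = Sendai virus plus DMSO and 100% = medium plus DMSO without virus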). The settings on record: HEK293 RL24 IRF3 luciferase reporter, at 10 µM, stronger effect = higher value. (In general: A reporter such as luciferase makes a cellular process visible.)
Assay [12] is described as follows: inhibitors of poly I:C-induced TLR3 signaling, primary screen, cell-based, poly I:C stimulus, luciferase, 10K MLSCN set (AID 602277;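 active means inhibition of the reporter signal at or above 50%; inactive means inhibition below 50%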). The settings on record: HEK293-TLR3 RL24 IRF3 luciferase reporter, at 10 µM, stronger effect = higher value.
Assay [13] deals with Muscarinic acetylcholine receptor M4 (Homo sapiens) (UniProt P08173). Kind of assay: compounds altering M4/GIRK thallium flux, either direction, primary screen, M4 allosteric agonist project, cell-based, HEK293 M4/GIRK, BTC-AM (AID 625;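 active means fluorescence slope after compound addition differing from the mean of all tested samples at 99.7% confidence, mostly higher but some lower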;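 further: thallium influx through GIRK channels coupled to M4 in HEK293 cells with BTC-AM dye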). The settings on record: at 10 µM, actives lie on both sides.
Muscarinic acetylcholine receptor M4 (Homo sapiens), sequence (P08173 whole entry, looked up): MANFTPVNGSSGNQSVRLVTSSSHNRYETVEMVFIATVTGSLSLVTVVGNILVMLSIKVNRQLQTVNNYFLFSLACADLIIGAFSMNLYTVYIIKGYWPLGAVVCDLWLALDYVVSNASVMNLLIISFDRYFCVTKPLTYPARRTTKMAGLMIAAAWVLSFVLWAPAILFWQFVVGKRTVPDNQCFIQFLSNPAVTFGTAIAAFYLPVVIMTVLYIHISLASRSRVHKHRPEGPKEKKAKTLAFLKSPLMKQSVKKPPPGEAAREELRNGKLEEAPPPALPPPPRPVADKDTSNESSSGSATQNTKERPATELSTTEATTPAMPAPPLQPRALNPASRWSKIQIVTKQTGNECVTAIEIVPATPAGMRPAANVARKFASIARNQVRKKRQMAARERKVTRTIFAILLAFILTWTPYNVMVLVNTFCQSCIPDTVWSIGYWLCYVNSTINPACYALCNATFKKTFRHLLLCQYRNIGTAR
Setting [14] is: measured here: cell density z-score.
Setting [15] is: measured here: nuclear c-Myc green intensity z-score.
[16] abbreviates: measured here: nuclear pErk red intensity z-score, stronger effect = higher value.

Activity calls are given as the source filed them.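 How the source made its calls, unless noted: active means compounds giving at least 50% inhibition in the cell-based MKP-3 phosphatase rescue imaging test; inactive means the rest.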

Alpha-2C adrenergic receptor (Homo sapiens), sequence (P18825 whole entry, looked up): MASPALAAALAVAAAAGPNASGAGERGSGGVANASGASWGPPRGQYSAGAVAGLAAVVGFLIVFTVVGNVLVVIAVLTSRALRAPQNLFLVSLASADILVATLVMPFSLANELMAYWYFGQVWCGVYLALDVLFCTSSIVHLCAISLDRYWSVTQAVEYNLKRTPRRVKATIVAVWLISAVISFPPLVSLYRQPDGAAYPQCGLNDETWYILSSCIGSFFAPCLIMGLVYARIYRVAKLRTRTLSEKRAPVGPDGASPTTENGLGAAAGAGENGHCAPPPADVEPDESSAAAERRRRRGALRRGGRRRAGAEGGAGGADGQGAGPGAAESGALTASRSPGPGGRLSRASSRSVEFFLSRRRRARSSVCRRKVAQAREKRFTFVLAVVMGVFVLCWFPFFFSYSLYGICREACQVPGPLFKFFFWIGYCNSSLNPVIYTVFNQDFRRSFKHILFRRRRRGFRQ
Voltage-gated potassium channel subunit beta-2 (Rattus norvegicus), sequence (P62483 whole entry, looked up): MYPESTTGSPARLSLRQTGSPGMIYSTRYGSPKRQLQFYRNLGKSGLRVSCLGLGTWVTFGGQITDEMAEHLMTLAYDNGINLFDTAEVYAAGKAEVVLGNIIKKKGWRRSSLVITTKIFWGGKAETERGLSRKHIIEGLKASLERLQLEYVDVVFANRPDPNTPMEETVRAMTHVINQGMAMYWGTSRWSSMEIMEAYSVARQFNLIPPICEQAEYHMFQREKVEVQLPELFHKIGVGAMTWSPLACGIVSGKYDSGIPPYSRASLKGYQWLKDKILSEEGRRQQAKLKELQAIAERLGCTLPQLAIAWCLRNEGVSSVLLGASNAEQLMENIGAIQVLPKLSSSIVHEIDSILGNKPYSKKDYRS

Usually inhibition stands for the relative decrease from the control value, in per cent. On to `CCOC(=O)c1cc2c(cn1)[nH]c1ccccc12`, for which the cell count in assay [1] was 594. Moreover, the inhibition in [1] is -2.5% (inactive); in assay [3] it was -12.8% (inactive); in assay [5], 1.48% (inactive); in assay [10], -6.97% (inactive); in [11] it was -4.33% (inactive); in assay [12], -27.3% (inactive). Also, the inhibition of aggregation in assay [2] is 2% (inactive). The nuclei count amounted to 102% in [2] and 110% in assay [3]. Further, the z-score was -0.332 in assay [4] (setting [14]), -1.06 in assay [4] (setting [15]) and -1.1 in [4] (setting [16]). Also, the fluorescence slope in assay [6] is -0.368 (inactive). The NADPH fluorescence slope in [7] is 7.4e-07 (inactive). Besides, in [8], the slope is 0.00544 (inactive). Also, in assay [9], the outcome was inactive.

The molecule `COc1ccc(C(=O)CN2CCOCC2)cc1F` had a cell count in assay [1] of 662. Further, the inhibition is -8.3% (inactive) in assay [1], -111% (inactive) in [3], 5.57% (inactive) in [5] and 0.889% (inactive) in assay [10]. This molecule also had a nuclei count in assay [3] of 168%. Besides, the z-score was -0.933 in assay [4] (setting [14]), 0.019 in [4] (setting [15]) and -0.631 in assay [4] (setting [16]). Besides, the fluorescence slope in [6] is -0.506 (inactive). Besides, the NADPH fluorescence slope in [7] was -5.2e-05 (inactive). The slope in [8] was 0.0047 (inactive). Moreover, in [9], the result was inactive.

In [1], `CN1C(=O)CN=C(c2ccc(Cl)cc2)c2cc(Cl)ccc21` displayed a cell count of 702. The inhibition in assay [1] is -2.8% (inactive); in assay [3] it was -88.1% (inactive); in assay [5], -6.41% (inactive); in assay [10], -0.225% (inactive); in [11] it was 0.552% (inactive); in assay [12], 32% (inactive). Also, the inhibition of aggregation in assay [2] is -25.6% (inactive). Moreover, the nuclei count in assay [2] was determined as 108%; in assay [3] it was 128%. Moreover, the values for the z-score in [4] (setting [14]), in [4] (setting [15]) and in assay [4] (setting [16]) were 0.107, -0.617 and 0.523, respectively. Further, the fluorescence slope in [6] is -0.442 (inactive). Further, the NADPH fluorescence slope in assay [7] was -4.1e-05 (inactive). Besides, the slope in [8] was 0.00345 (inactive). In addition, the outcome in assay [9] is “inactive; toxic”.

In [1], `OCCOCC#CCN1CCOCC1` yielded a cell count of 582. For the same molecule, the inhibition is 8.1% (inactive) in assay [1]; -167% (inactive) in assay [3]; 17.8% (inactive) in assay [5]; -6.14% (inactive) in [10]; 19.2% (inactive) in assay [11]; 20.5% (inactive) in [12]. Moreover, the inhibition of aggregation in assay [2] is -15.3% (inactive). For the same molecule, the figures for the nuclei count in assay [2] and in [3] were 100% and 137%, respectively. For the same molecule, the figures for the z-score in [4] (setting [14]), in assay [4] (setting [15]) and in assay [4] (setting [16]) were -0.584, 1.05 and 0.188, respectively. In addition, the fluorescence slope in [6] is -0.497 (inactive); in [13], 0.006 (inactive). For the same molecule, in assay [7], the NADPH fluorescence slope was -5.8e-05 (inactive). Further, the molecule was called inactive in [9].

In the case of `CN(C)[C@@H]1C(=O)C(C(N)=O)=C(O)[C@@]2(O)C(=O)C3=C(O)c4c(O)ccc(Cl)c4[C@@](C)(O)C3C[C@@H]12` (some centres undefined), in [1], the cell count turned out to be 634. The inhibition in [1] is -1.6% (inactive); in assay [3], -43.7% (inactive); in [5], 21.2% (inactive); in [10], 51.9% (active); in assay [11] it was 23% (inactive); in assay [12] it was 44.9% (inactive). Besides, in assay [2], the inhibition of aggregation is 76.3% (active). For the same molecule, the values for the nuclei count in assay [2] and in [3] were 102% and 123%, respectively. In addition, the z-score is -1.02 in [4] (setting [14]), 0.954 in assay [4] (setting [15]) and -0.997 in assay [4] (setting [16]). Besides, the fluorescence slope in [6] is -0.468 (inactive). For the same molecule, the NADPH fluorescence slope in assay [7] is -6.5e-07 (inactive). Besides, the slope in [8] is 0.00588 (inactive). The result in assay [9] was inactive.

Molecule `C=C1CC[C@@]2(O)[C@H]3Cc4ccc(O)c5c4[C@@]2(CCN3CC2CC2)[C@H]1O5` had a cell count in assay [1] of 527. The inhibition in assay [1] is 0.1% (inactive); in assay [3], -20.4% (inactive); in assay [5], 14.6% (inactive); in [10], -15.6% (inactive); in assay [11], -6.04% (inactive); in [12], 25% (inactive). Moreover, in assay [2], the inhibition of aggregation was -9.9% (inactive). Further, the results for the nuclei count in [2] and in assay [3] were 99.2% and 109%, respectively. In addition, the z-score is 0.737 in [4] (setting [14]), 1.29 in [4] (setting [15]) and -0.809 in [4] (setting [16]). The fluorescence slope in [6] is -0.469 (inactive). For the same molecule, in assay [7], the NADPH fluorescence slope was -4e-05 (inactive). The slope in [8] is 0.00496 (inactive). In addition, in assay [9], the result was inactive.

In [1], `CCCC(=O)OCC[N+](C)(C)C` showed a cell count of 626. In addition, the inhibition in assay [1] is -8.2% (inactive); in assay [3], -31.1% (inactive); in assay [5], 13.3% (inactive); in assay [10] it was 18.3% (inactive); in assay [11] it was 21.4% (inactive); in assay [12], 35% (inactive). Further, the inhibition of aggregation in assay [2] is -16.7% (inactive). The nuclei count in assay [2] turned out to be 111%; in [3], 135%. Moreover, the results for the z-score in assay [4] (setting [14]), in assay [4] (setting [15]) and in [4] (setting [16]) were 0.404, -0.787 and 0.37, respectively. For the same molecule, in assay [6], the fluorescence slope is -0.481 (inactive). For the same molecule, the NADPH fluorescence slope in assay [7] is 5e-06 (inactive). Moreover, the slope in assay [8] is 0.00561 (inactive). In addition, the call in [9] was inactive.

`CNCCc1c[nH]c2ccccc12`: the cell count in assay [1] came to 615. For the same molecule, the inhibition in assay [1] is -10.3% (inactive); in assay [3] it was -70.6% (inactive); in [5] it was -6.41% (inactive); in assay [10], 1.04% (inactive); in [11], 25.5% (inactive); in assay [12], 49.1% (inactive). Besides, the inhibition of aggregation in [2] was 3.8% (inactive). In addition, the nuclei count in [2] is 103%; in assay [3], 127%. Further, the z-score in assay [4] (setting [14]) was -0.539; in assay [4] (setting [15]), -0.571; in [4] (setting [16]), -0.457. In addition, in assay [6], the fluorescence slope is -0.506 (inactive). In assay [7], the NADPH fluorescence slope is 2.2e-05 (inactive). Also, in assay [8], the slope is 0.00539 (inactive). In addition, the molecule was classed as inactive in assay [9].

In assay [1], `CC(C)(C)OC(=O)c1c(N)n(Cc2ccco2)c2nc3ccccc3nc12` returned a cell count of 394. Further, the inhibition was -12.8% (inactive) in assay [1]; -57.4% (inactive) in assay [3]; 13.4% (inactive) in assay [5]; 19.2% (inactive) in assay [10]; 6.73% (inactive) in assay [11]; -1.48% (inactive) in assay [12]. Further, the inhibition of aggregation in assay [2] was -3.4% (inactive). Also, the nuclei count is 81% in [2] and 127% in assay [3]. Further, the z-score in assay [4] (setting [14]) is 0.353; in [4] (setting [15]), -0.801; in assay [4] (setting [16]), -1.16. Further, the fluorescence slope in [6] was -0.293 (inactive). In addition, the NADPH fluorescence slope in assay [7] is 5.9e-05 (inactive). Further, the slope in assay [8] was 0.00636 (inactive). The molecule was called inactive in assay [9].
